Tat export inh: E. coli Tat transport inhibition; E. coli MC4100 TorA-mCherry Tat export, fluorescence; inhibition, % at 10 µM; hit rate 0.036% among 340,000;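 active = mean replicate inhibition at least 50% and at least half of replicates individually reaching 50%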;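 note: exported cargo escapes ClpAP degradation while cytoplasmic cargo is degraded and loses fluorescence; 0% = median of neutral control wells and 100% = median of NaSCN control wells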
E coli growth-1: E. coli growth inhibition; Escherichia coli growth, OD600, 23 h; hits give low values; OD600 absorbance (test concentration not listed); hit rate 0.21% among 330,000; AID 1053175;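 active = OD600 absorbance below the run mean of sample wells minus 3.6 SD, in any replicate, cut at about 0.56 in these data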
E coli growth-2: reduces bacterial viability in AddAB counter-screen; E. coli V3065 growth, OD600 absorbance, 18 h; inhibition, % at 11.9 µM; hit rate 0.27% among 330,000; AID 449728;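 active = inhibition above the campaign's mean inhibition across all tested compounds plus 3 SD, cut at about 9.9% in these data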;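 note: uninfected addAB+ strain grown without phage in ampicillin broth; 0% = DMSO wells and 100% = ciprofloxacin 0.95 µg/ml wells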
AddAB inh: less growth of phage-infected E. coli with AddAB; hit rate 0.29% among 330,000; inhibition, % at 11.9 µM; E. coli expressing H. pylori AddAB, absorbance growth; AID 435030; in the data active = inhibition above about 12%;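 note: 0% = vehicle wells of infected cells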
phage Ecoli inh: E. coli growth loss with phage present | growth absorbance | hit rate 0.26% among 360,000 | inhibition, % at 11.9 µM; in the data active = inhibition above about 11%
The depositor's hits bear a star; nt = no result given. The list is not random: actives were taken first. Their share in the collection is about 0.5%.

SMILES	Tat export inh	E coli growth-1	E coli growth-2	AddAB inh	phage Ecoli inh
CCOc1ccc(NS(=O)(=O)c2ccc(C(=O)NNC(=O)c3ccccc3O)cc2)cc1	-11	0.52*	0	6	4
COC(=O)C1C(O)C(C)C(O)C(C)(O)/C=C\C=C(/C)C(=O)Nc2c(C)c(OC(C)=O)c3c(c2O)C(=O)C(C)=C2OCOC(=C23)/C(C)=C/C(C)(O)C(O)C(C)C1O (configuration not stated)	65*	nt	-2	0	8
COc1cccc(C=NNc2ccc([N+](=O)[O-])cn2)c1O	nt	0.41*	nt	nt	nt
Cc1nnc(SCC2=C(C(=O)O)N3C(=O)C(NC(=O)COc4ccccc4)C3SC2)s1 (configuration not stated)	-3	0.5*	nt	nt	4
N#CC(C#N)=NNc1ccc([N+](=O)[O-])cc1	25	0.33*	1	3	6
CCCCCCCCCn1c2c(c(=N)c3c1CCC3)CCC2	-11	0.49*	10*	5	nt
C(=NNc1nncc2ccccc12)c1ccccn1	nt	0.49*	nt	nt	nt
CO[C@H]1C=CO[C@@]2(C)Oc3c(C)c(O)c4c(O)c(c5c(c4c3C2=O)NC2(CCN(CC(C)C)CC2)N=5)=NC(=O)C(C)=CC=C[C@H](C)[C@H](O)[C@@H](C)[C@@H](O)[C@@H](C)[C@H](OC(C)=O)[C@@H]1C	nt	nt	102*	100*	nt
CC(=O)c1cccc(N=c2scc(-c3ccc(S(=O)(=O)N4CCOCC4)cc3)n2CCO)c1	-3	0.7	-2	2	4
CS(=O)(=O)c1ccc(C(O)C(CO)NC(=O)C(Cl)Cl)cc1 (configuration not stated)	nt	0.38*	nt	nt	nt
CN1/C(=C/c2cc[n+](C)c3ccccc23)C=Cc2ccccc21	-161	0.34*	nt	nt	nt
CCCC(=O)NC(c1ccco1)c1cc([N+](=O)[O-])c2cccnc2c1O (configuration not stated)	-11	0.62	-3	3	4
Nc1c(Cl)ncnc1N/N=C/c1ccnc2ccccc12	-3	nt	-1	3	3
O=C1CSC(=S)N1/N=C/c1ccc2c(c1)OCCO2	7	nt	9.9*	5	1
CN(Cc1ccccc1C#N)S(=O)(=O)c1cccs1	7	0.7	2	4	5
O=C(Nc1cccnc1)c1ccco1	-8	0.65	0	1	0
COC1C=CO[C@@]2(C)Oc3c(C)c(O)c4c(O)c(c(C=NN5CCN(C6CCCC6)CC5)c(O)c4c3C2=O)NC(=O)C(C)=CC=CC(C)C(O)C(C)C(O)C(C)C(OC(C)=O)C1C (some centres not stated)	nt	0.07*	nt	nt	nt
Cc1[nH]n(C)c(=O)c1C(=O)c1c(-c2ccccc2Cl)noc1C	6	0.7	-1	0	2
CCCN(CCC)S(=O)(=O)c1ccc(C(=O)NNc2nc(-c3ccccc3)c3cc(Br)ccc3n2)cc1	1	nt	-2	-1	5
Cc1ccc(OCC(=O)Nc2ccc3c(c2)CCC3)c([N+](=O)[O-])n1	-3	0.69	1	1	5
Fc1ccc(Nc2nc(NCc3ccco3)c3ccccc3n2)cc1	-80	0.36*	1	1	1
C=CCSC(=S)NC1CCS(=O)(=O)C1 (configuration not stated)	-21	0.5*	-2	4	3
O=C1CCCC2=C1C(c1ccc(Cl)cc1)C1C(=O)c3ccccc3C1=N2 (configuration not stated)	-1	0.66	-3	1	0
CN1CCN(C(c2cccs2)c2nnnn2Cc2ccc(F)cc2)CC1 (configuration not stated)	1	0.45*	-2	1	1
Cc1cccc(N2C(=O)Cc3ccccc3C2=O)c1	-6	0.53*	0	0	0
SMILES	Tat export inh	E coli growth-1	E coli growth-2	AddAB inh	phage Ecoli inh
O=C(Nc1ccccc1)c1cccc(S(=O)(=O)NC2CCCC2)c1	3	0.72	2	-2	1
O=[N+]([O-])c1ccc(C=NNS(=O)(=O)c2ccc(F)cc2)o1	nt	0.44*	nt	nt	nt
O=C(O)/C=C/C(=O)Nc1cc(F)ccc1F	2	0.65	0	1	2
COc1ccc(CNc2ccc3c(c2)nc(C)n3C)cc1OC	-2	0.65	13*	-2	0
C=CCn1c(O)c(N=Nc2ccccc2)c2ccccc21	-1	nt	-4	-2	4
S=C1SCN(Cc2ccccn2)CN1Cc1ccco1	-6	0.52*	0	1	0
NC(=O)SCC(=O)Nc1ccc(Cl)cc1	-2	0.53*	6	3	0
CCCCCCCCCCn1c2c(c(=N)c3c1CCC3)CCC2	1	0.22*	8	5	8
COc1cc(NS(=O)(=O)c2ccc(N)cc2)ncn1	nt	nt	16*	21*	nt
CCOc1cccc(/C=N/Nc2ccc(S(=O)(=O)N(CC)CC)cn2)c1O	-5	nt	12*	12	13*
O=[N+]([O-])c1ccc(NC(=S)NCCc2ccc(F)cc2)cc1	-14	0.46*	10	11	9
O=[N+]([O-])c1cc(C(F)(F)F)ccc1N1CCN(S(=O)(=O)c2ccc3ccccc3c2)CC1	-1	0.54*	0	3	-2
O=C(Cn1cnc([N+](=O)[O-])c1)NC1CCCC1	-3	0.73	-1	1	-2
Cc1ccc2ccc(C(Nc3ccccc3)c3ccc(C(C)C)cc3)c(O)c2n1 (configuration not stated)	nt	nt	nt	nt	9
O=c1c(Br)ccc(Br)cc1Br	6	0.52*	nt	nt	7
COc1ccc(/C=C2\SC(=O)N(CC(=O)Nc3cccc(C)c3)C2=O)cc1O	-2	0.68	-2	4	3
O=Cc1ccc(O)c2ncccc12	0	0.093*	nt	nt	nt
CCCCCCCCCCCCCCCCn1cc[n+](CC(C)=O)c1	32	0.064*	nt	nt	nt
O=S(=O)(NCc1ccc2c(c1)OCO2)c1ccc2c(c1)oc1ccccc12	1	0.66	4	2	4
CC(Sc1nnc(-c2ccccc2)c(-c2ccccc2)n1)C(=O)Nc1ncc(Cl)cc1Cl (configuration not stated)	3	0.74	1	3	4
O=c1cnnc(NN=Cc2c[nH]c3ccccc23)[nH]1	nt	0.71	nt	nt	nt
CCN1C(=Cc2ccc3ccccc3[n+]2CC)C=Cc2ccccc21	nt	0.49*	nt	nt	nt
C=Cn1cc[n+](CC(=O)c2ccc(Br)s2)c1	-1	0.69	0	-1	4
COC(=O)C1=C(C(=O)OC)C2N(C)c3ccccc3[C@@]23CC(C(=O)OC)N(C(=O)c2cccs2)C3=N1 (some centres not stated)	nt	0.71	nt	nt	nt
NC(C(=O)NC1C(=O)N2C(C(=O)O)=C(Cl)CSC12)c1ccccc1 (configuration not stated)	nt	0.06*	nt	nt	nt
SMILES	Tat export inh	E coli growth-1	E coli growth-2	AddAB inh	phage Ecoli inh
O=C(Cc1cccs1)NNC(=S)NC(=O)c1ccco1	-5	0.32*	-5	-5	2
CCOc1ccc(Cc2onc3c2C(=O)CC(C)(C)C3)cc1OCC	6	0.68	2	2	2
O=C(NNC(=O)c1c(F)cccc1F)c1ccccc1OC(F)(F)F	-1	0.66	0	4	4
COC1=C(C)C(=O)C2=C(C1=O)C1C3CC4=C(C(=O)C(OC)=C(C)C4=O)C(CNC(=O)C(C)=O)N3C(C#N)C(C2)N1C (configuration not stated)	-9	nt	nt	nt	15*
CC(=O)OCC1=C(C(=O)O)N2C(=O)C(NC(=O)COc3ccc(F)cc3)C2SC1 (configuration not stated)	3	0.69	nt	nt	3
Cc1nc2ccccn2c1C(=O)NN=Cc1ccc([N+](=O)[O-])o1	nt	0.52*	nt	nt	nt
